Our source for the INHIBITION values is ChEMBL document CHEMBL4513216, “Probing the Open Global Health Chemical Diversity Library for Multistage-Active Starting Points for Next-Generation Antimalarials” (ACS Infect Dis, 2020).

In all, about 69,000 compounds went through this assay and about 8,600 (12%) showed an effect of 50% or more. Only a selection was taken, and strong results are over-represented in it overall.

The test system of the experiment is Plasmodium berghei. Put plainly: Screen against P. berghei liver stage (PbLuc), transformed with Luciferase, at 10uM. The experiment is classed as functional, HepG2. The note with it: tested at 10 uM.
Take `CCN1CC2(CCN(C(=O)C(C)Oc3cccc(Cl)c3)CC2)OC1=O` (configuration not stated): the INHIBITION is on record as 14.9%.
In the case of `CCCC1c2cccn2CCN1C(=O)c1cc(CC)no1` (configuration not stated) it was 44.1%; in that of `CCOc1ccc(NC(=O)Nc2cnc(N3CCOCC3)nc2)cc1`, -8.66%.
`CC1CCCN1Cc1cccc(C(=O)Nc2ccc3[nH]c(=O)oc3c2)c1` (configuration not stated): the INHIBITION is 74.7%.
Consider `CC(C)N1CCC(CC(=O)NC(C(=O)O)c2cccc(F)c2)CC1` (configuration not stated), for which the INHIBITION is recorded as 36.7%.
With `c1ccc(COCC2CN(Cc3ccsc3)Cc3nccn3C2)nc1` (configuration not stated) the figure was 76.5%; with `CCN1CCCC1CNC(=O)c1cc(COc2ccccc2F)[nH]n1` (configuration not stated), -11.2%.
In the case of `CNc1nc2c(c(C(=O)N3CCCC3)n1)CN(C(=O)c1cccs1)CC2` it was -37.9%; in that of `Cc1ccc(O)c(C(=O)N2CCC3(CCCNC3)C2)c1` (configuration not stated), 42.1%; in that of `Cc1occc1C(=O)N1CCCS1(=O)=O`, 35.7%.
With `Cc1nc(C2CCN(C(=O)c3cnc(N(C)C)nc3)CC2)c2sccn12` the figure was -4.82%; with `CNS(=O)(=O)Cc1ccc(CNc2cncc(-n3cccn3)n2)cc1`, 44.2%; with `CN1CC(C(=O)NCCc2ccc(Br)cc2F)CC1=O` (configuration not stated), -57%.
Take `Cc1ccc(C(CNC(=O)NCc2ccccn2)N2CCOCC2)o1` (configuration not stated): the INHIBITION is 11.783%.
With `Cc1cccc(C2CCCCCN2C(=O)c2cn(CC(N)=O)nn2)c1` (configuration not stated) the figure was -15.245%; with `CSc1ccc(C(=O)C2CCCN(C(=O)CCn3cnnn3)C2)cc1` (configuration not stated), 5.91%; with `COc1ccc2nnc(CCCC(=O)NCc3ccccc3)n2n1`, 44.4%.
In the case of `Cc1ccc(C(=O)NC2CCCN(C)C2)c(=O)[nH]1` (configuration not stated) it was 8.51%.
In the case of `Cc1nccn1Cc1nnc(C2CCCN(c3cnccn3)C2)n1C` (configuration not stated) it was 11.5%.
Consider `COc1ncccc1CNC(=O)NC1CCOc2ccccc21` (configuration not stated), for which the INHIBITION is given as 29.6%.
Take `Nc1nccc(C2CCN(CCO)C2)n1` (configuration not stated): the INHIBITION is reported as 15.5%.
In the case of `c1cnc(N2CCN3C[C@H](Oc4cncnc4)C[C@H]3C2)nc1` it was 34.5%.
As to `COCC(=O)N1CCC2(CC1)CNc1ccc(F)cc12`, the INHIBITION is 5.63%.
In the case of `C[C@]1(O)CN(Cc2cscn2)CC[C@@H]1Oc1cccc(F)c1` it was 38.2%; in that of `O=C(c1cnccn1)N1CC2(CCN(Cc3ccsc3)C2)C1`, 23.3%; in that of `COC(=O)CCN(C)C(=O)c1csc(Cc2ccccc2F)n1`, 91.3%.
With `c1cnnc(N2CCCC2CNCc2nc(-c3ccco3)no2)c1` (configuration not stated), the INHIBITION is recorded as 30.42%.
As to `CS(=O)(=O)N1CCn2c(C(=O)N3CCOCC3)cnc2C1`, the INHIBITION was 52.6%.
In the case of `Cc1ccc(NC2CCN(C(=O)c3cccc4cccnc34)CC2)nn1` it was 11.9%; in that of `CN1CCN(c2ncc(-c3cnccn3)c([C@H]3CCCO3)n2)CC1`, 14.7%; in that of `CSc1[nH]nc(NC(=O)c2cccs2)c1C#N`, 24.2%.
Take `O=C1[C@@H]2CCN(Cc3ccc(F)cc3)C[C@@H]2OCCN1c1cccnc1`: the INHIBITION was 24.9%.
In the case of `CCCOc1cc(CNC(=O)Nc2ccc(C)cc2)ccn1` it was -14.5%; in that of `O=C(c1cnccn1)N1CCN(CC2CC2)c2ncccc2C1`, -21.1%; in that of `Cc1nccn1CCCN1CCCC(c2ccccc2)C1` (configuration not stated), 49.4%.
With `CN(CC1COc2ccccc2O1)C(=O)CCn1cncn1` (configuration not stated) the figure was 44.05%; with `CNS(=O)(=O)c1cc(C)c2[nH]c(=O)cc(C)c2c1`, 56%; with `CCn1ncc2c1C(COC)CN(Cc1ccsc1)C2` (configuration not stated), 62.6%.
In the case of `COCC1(C(=O)N[C@H]2CN(c3nnc(C)s3)C[C@@H]2C2CC2)CCC1` it was 64.4%.
For `NC(=O)c1cccc(CN2CCOC(Cn3cccn3)C2)c1` (configuration not stated), the INHIBITION was found to be 30.2%.
In the case of `OC(CN(Cc1ccccc1)Cc1cccnc1)c1cccs1` (configuration not stated) it was 57.2%; in that of `O=C(c1ccco1)N1CC[C@@H]2[C@H]1CCC(=O)N2c1ccccc1`, 30.3%; in that of `COCCN1CCC(c2nc3ccc(-c4ccccc4)cn3n2)CC1`, -18.4%.
In the case of `Cc1cc2nc(C(C)C)cc(NCCNc3ncccc3C)n2n1` it was 64.2%; in that of `CCS(=O)(=O)N1CCCC2(COCCN(c3nncs3)C2)C1` (configuration not stated), 28.2%.
On to `Cc1csc(CNC(=O)N(C)Cc2cnn(C)c2)n1`, for which the INHIBITION amounted to 54.4%.
With `CCS(=O)(=O)N1CC(=O)N(CCCc2ccccc2)CC(O)C1` (configuration not stated) the figure was 26.8%; with `O=C(CCCN1CCCCC1)NC(C(=O)O)c1ccc(Cl)cc1` (configuration not stated), 6.11%; with `COc1ccc(CN2CCC3(CC2)NC(=O)CC3c2cnn(C)c2)cc1` (configuration not stated), 12.6%.
In the case of `CN1CCC2(CCCN(C(=O)c3cncn3C)C2)CC1`, the INHIBITION is on record as 29%.
With `COCCN(Cc1cccnc1)S(=O)(=O)c1cc(C)ccc1F` the figure was 59.4%.
In the case of `Cc1ccc(N2CCO[C@@H]3CN(Cc4cccc(C)n4)CC[C@@H]3C2)nn1` it was 52.3%.
In the case of `Cc1cc(=O)c2ccccc2n1CC1CCNC1` (configuration not stated) it was 12.8%; in that of `CC(C)c1cc(NC(=O)Cn2ccc(=O)c3ccccc32)[nH]n1`, 6.72%; in that of `CCn1cnnc1CNC(=O)N1CCN(c2ccccc2O)CC1`, 36.1%.
Turning to `COCCN1CCC2(CCCN(c3ncccn3)C2)C1` (configuration not stated), the INHIBITION stood at 48.3%.
With `Cc1ccc2c(c1)C(=O)NCC1(CCN(C(=O)c3ccnn3C)CC1)O2`, the INHIBITION was found to be 8.72%.
In the case of `Cc1nn(C)c2c(N3CCSCC3)nc(C3CC3)nc12` it was 22.6%; in that of `Cc1cc(C2CCCN2C(=O)NCc2c(C)cc(C)[nH]c2=O)on1` (configuration not stated), 36.1%.
For `CCn1ncc2c1C(COCC1CC1)N(Cc1c(C)noc1C)CC2` (configuration not stated), the INHIBITION is reported as 47.5%.
In the case of `CC(C)CS(=O)(=O)N1CCC2(CN(c3ccsc3)C(=O)CN2C)C1` (configuration not stated), the INHIBITION turned out to be 23.6%.
In the case of `O=C(Cc1ccccn1)N1CCC2(CC1)[C@H](O)C[C@@H]2O` it was 39%; in that of `c1cnc(N2CCOC3(CCCN(c4cnccn4)C3)C2)nc1` (configuration not stated), -13.7%.
In the case of `Cc1nc(C)n(C2CCCN(C(=O)c3ccccc3C)C2)n1` (configuration not stated) it was 31.1%; in that of `Cc1ccccc1CN(C)C(=O)c1cc(C2CCCN2C)ccn1` (configuration not stated), 34%; in that of `Cc1cccc(Cc2cc(C)nc(C3CCCNC3)c2)c1` (configuration not stated), 54.5%.
In the case of `COCC1CN(S(=O)(=O)Cc2ccccc2)Cc2c1cnn2C` (configuration not stated) it was 54.1%; in that of `COC(=O)c1ccc(N2CCN(C(=O)c3ccn(C)c(=O)c3)CC2)cc1`, 54.5%; in that of `c1ccc(Cc2noc(CN3CCOC(Cn4cncn4)C3)n2)cc1` (configuration not stated), 13.3%.
As for `COCCN1C(=O)[C@@H]2CC[C@H]1CN(S(=O)(=O)c1ccc(C#N)cc1)C2`, the INHIBITION is given as 39.1%.
In the case of `CC(C)NC1CCN(CCc2ccc3c(c2)CCO3)CC1` it was 35.1%; in that of `CC(C)N[C@@H]1CO[C@H](CNC(=O)c2ccccc2)[C@H]1O`, -6.23%.
